Source: PubChem BioAssay (NCI)
About 83,000 compounds went through this panel and 20% of them were active in at least one assay; those are over-represented in the sample as a whole.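 Growth was measured after 48 h exposure to one concentration of compound in 96-well plates. Values under 10 count as active.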 Unmarked numbers belong to inactive results. Active and inactive are the calls of the source.

system: SK-MEL-5 melanoma; assay: NCI-60 one-dose screen, 48 h (100 = growth as untreated, 0 = no growth, -100 = all killed); conditions: 10 µM unless noted
Experimental: Growth inhibition of the SK-MEL-5 human tumor cell line is measured as a screen for anti-cancer activity. Cells are grown in 96 well plates and exposed to the test compound for 48 hours. Compounds are tested at a single concentration, which is 10^-5 M for most compounds. The reported endpoint is percent growth (GI% or GIPRCNT), where numbers from 0 - 100% represent growth inhibition, and numbers from -100% - 0 represent cell death. For example, a value of 40 represents 60% growth inhibition. A value of 0 means no net growth occurred over the course of the experiment. A value of -40 indicates 40% of cells at the beginning of the experiment died by the end of the experiment. A value of -100 means all cells are dead at the end of the experiment.
NCI-60 Human Tumor Cell Lines Screen was performed using the standard one-dose NCI protocol, which is described in more detail at https://dtp.cancer.gov/discovery_development/nci-60/default.htm.
Compounds with GIPRCNT values below 10 were considered active. Activity score was based on GIPRCNT using the following formula: […]
Score is 0 for GIPRCNT values of 100 or above, 50 for GIPRCNT values of 0, and 100 for GIPRCNT values of -100.

Row | Compound | growth
1 | Cc1c(C(=O)OC(=NC2CCCCC2)NC2CCCCC2)sc2c1c(=O)nc1c(C#N)n[nH]n12 | 110%
2 | CCN(CCNc1ccc(C)c2sc3ccccc3c(=O)c12)CC(C)(C)O | 75.9%
3 | COc1cc(N2C(=O)c3nccnc3C2=O)cc(OC)c1OC | 111%
4 | CC(C)(C)CC(C)(C)Nc1c(-c2ccncc2)nc2cnccn12 | 99.4%
5 | COc1ccc(C2=NN(C(=O)c3cc(OC)c(OC)c(OC)c3)C(c3ccc(Cl)cc3)C2)cc1OC (stereo not given) | 9.51% (active)
6 | Clc1cc(Cl)cc(Nc2ccc3cc(OCCCN4CCOCC4)ccc3n2)c1 | 71%
7 | NC1=NCc2nc3ccccc3c(=O)n2C1 | 107%
8 | O=C(NCCc1ccc(O)c(O)c1)C12CC3CC(CC(C3)C1)C2 | 96%
9 | O=C(/C=C/c1ccc(Cl)nc1)c1ccc(Cl)cc1Cl | 99.5%
10 | O=C(CCc1nnc(CN(c2ccccc2)c2ccccc2)o1)c1nc2ccccc2[nH]1 | 99.4%
11 | O=C(NC(CSSCC(NC(=O)c1ccccc1)C(=O)O)C(=O)O)c1ccccc1 (stereo not given) | 108%
12 | COc1ccc(CNC(=O)C(O)C(Cc2ccccc2)NC(=O)c2[nH]c3ccccc3c(=O)c2C)cc1OC (stereo not given) | 103%
13 | CC(C)(C)OC(=O)Nc1ccc2c(c1)C(NC(=O)Nc1cccc(C#N)c1)CC(C)(C)O2 (stereo not given) | -5.57% (active)
14 | Nc1n[nH]c(-c2cc(Cl)ccc2O)c1-c1ccccc1 | 92.2%
15 | O=[N+]([O-])c1ccc(-c2cc(-c3ccc(Nc4nc(Nc5ccc(Cl)cc5)nc(Nc5ccc(Cl)cc5)n4)cc3)no2)cc1 | 79.5%
16 | CC1(c2ccccc2)NC(=O)N(NC(=O)CSc2nc(-c3cccs3)nc3ccccc23)C1=O (stereo not given) | 85.2%
17 | CC1(C)CC[C@]2(C(=O)N3CCOCC3)CC[C@]3(C)C(=CC[C@@H]4[C@@]5(C)CC[C@H](OC(=O)c6cccnc6)C(C)(C)[C@@H]5CC[C@]43C)[C@@H]2C1 | 54.3%
18 | c1c[nH]c(CNC2CCCCC2)c1 | 118%
19 | COc1cccc(Nc2nccc(Nc3ccc4[nH]ncc4c3)n2)c1 | -83.6% (active)
20 | COC(=O)c1ccc(CSc2nnc(-c3c(C)nc4ccc(C)cn34)o2)cc1 | 93.8%

Row | Compound | growth
21 | C=C1C(=O)O[C@H]2[C@H]1CC/C(CNC(=O)/C=C/c1ccc(Cl)cc1Cl)=C\CC[C@@]1(C)O[C@@H]21 | 3.01% (active)
22 | CC1CC(C(C)(C)C)C(=O)C(C(C)(C)C)C1 (stereo not given) | 105%
23 | Cc1cc(=O)oc2c1ccc1oc(C#N)c(C)c12 | 100%
24 | COC(=O)CCC1=C(C)C2=NC1=CC1=NC(=CC3=NC(=Cc4[nH]c(/c(=C(/C)O)c4C)=C2)C(C(C)=O)=C3C)C(C)=C1CCC(=O)OC | 103%
25 | Cc1nc2ccccc2n1CC1NC(=O)NC1=O (stereo not given) | 100%
26 | COc1ccc(-c2cc(-c3cc(OC)c(OC)c(OC)c3)c(C#N)c(N3CCOCC3)n2)cc1O | 60.8%
27 | CCOP(=O)(OCC)C1CP(=O)(c2ccccc2)CC(C)=C1Cl (stereo not given) | 103%
28 | O=C(Nc1ccc(Nc2ccncc2)cc1)c1ccc(C(=O)Nc2ccc(Nc3ccncc3)cc2)cc1 | 34.4%
29 | O=C1Nc2ccc(F)cc2C12Nc1cc(Cl)ccc1S2 (stereo not given) | 83.4%
30 | Cc1ccc(NS(=O)(=O)c2ccc3c(c2)C(=O)CC(c2ccc(C(=O)C(C)C)cc2)N3)cc1C (stereo not given) | -10.4% (active)
31 | Fc1cnc(NC2CC2)nc1-c1cnc2ccc(N3CCOCC3)cn12 | -53.1% (active)
32 | COc1ccc(NC(=O)CSc2nnc(-c3cc(-c4ccccc4)nc4ccccc34)n2-c2ccccc2)cc1 | 90.8%
33 | O=C(NCCCNc1cc(-c2cn(-c3ccccc3)nc2-c2cccc(O)c2)ccn1)c1ccccc1 | -37.8% (active)
34 | CCCCOc1nc2ccccc2cc1C1CNC(=O)c2ccccc2N1 (stereo not given) | 15.6%
35 | COc1cccc(/C=C/C(=O)c2c(C)nc3ccccc3c2/C=C/c2ccc(C)cc2)c1OC | 66%
36 | CCOC(=O)c1c2ncccc2n2c(=O)n(-c3ccccc3C)nnc12 | 84%
37 | N[C@@H](CCCCNCC(=O)O)C(=O)O | 101%
38 | O=C(/C=C/c1cccc(O)c1)c1cccc(-n2cc(-c3ccc4ccccc4c3)[nH]c2=O)c1 | -2.25% (active)
39 | C=CCNc1nc(NN2C(=O)c3cccc4cccc(c34)C2=O)nc(-n2cnc3ccccc32)n1 | 64.9%
40 | OC(COc1ccccc1Cl)COc1ccccc1Cl | 96.8%
